# aSyn UTR act: Activators via SNCA 5'UTR binding, MLPCN | alpha-synuclein 5'UTR reporter, activators screen | activity score, % (tested at 7.5 µM), hits read low | actives 7.1% (n = 300,000); in the data active = activity score below about -60%
# An asterisk follows results filed as active. Only a sample is shown.
SMILES,aSyn UTR act
CC(/C=C/c1ccc(N(C)C)cc1)=N\N=C(/N)SC1CC(=O)N(c2ccc(C(=O)O)cc2)C1=O (stereo unspecified),-67.7*
O=C(COc1cc(F)ccc1[N+](=O)[O-])Nc1cccc(Br)c1,-71.3*
O=C(Nc1cccc2nsnc12)c1ccc2c(c1)OCCO2,-212.8*
CCOC(=O)Cc1ccc(NC(=O)c2ccc(C(C)(C)C)cc2)cc1,103.8
COc1ccc2nc(C)cc(N/N=C/c3ccc(F)cc3)c2c1,92.6
O=C(N=Nc1c(O)[nH]c2ccccc12)c1cccs1,-74.3*
O=C1/C(=C/c2ccco2)CCc2ccccc21,-139.9*
CCOC(=O)CNc1c(-c2ccc(OC)cc2)nc2ccc(Cl)cn12,-126.6*
CCCC1CCC(c2nc(-c3cccnc3)no2)CC1 (stereo unspecified),-166.3*
COc1ccc(Nc2nccc3c2ncn3C)cc1,21.3
COCCCN=C(c1ccco1)n1c(=S)nc(-c2ccco2)n(CCCOC)c1=S,-87.7*
O=Cc1cc(-c2ccccc2)[nH]c1-c1ccccc1,-64.3*
CCOC(=O)c1c(C)[nH]c(C=O)c1Cc1cccc(Cl)c1,53.5
Cc1ccc(-c2nc(NCc3cccnc3)c3ccccc3n2)cc1,-78.3*
COc1ccc2cc(C(=O)N3CCN(C)CC3)[nH]c2c1,-153.6*
O=C(NC(=S)Nc1ncc(Br)cc1Br)c1ccccc1,-152.9*
O=C(Cc1ccc(-c2ccccc2)cc1)Nc1ncccc1O,-96.6*
CCOC(=O)c1sc(NC(=O)C(C)(C)C)cc1C,-166.2*
Cc1[nH]nc2nc(SCC(=O)NC3CCCCC3)n(-c3ccc(Br)cc3)c(=N)c12,58.9
CC(C)COC(=S)Nc1ccccc1,-82.9*
Cc1nc2ccccc2c(=O)n1NC(=O)/C=C/c1ccccc1Cl,-138.4*
O=C(COc1ccccc1CNCc1ccccc1)Nc1ccccc1,-91.0*
COP(=O)(OC)C(Nc1ccc(C)cc1)c1ccc([N+](=O)[O-])cc1 (stereo unspecified),-158.8*
CS(=O)(=O)c1sc(C#N)c2c1C(=O)CC(c1ccccc1)C2 (stereo unspecified),81.1
COc1ccc(CC(=O)N(C)Cc2ccc(Cl)cc2)cc1S(=O)(=O)N1CCOCC1,-115.2*
SMILES,aSyn UTR act
COc1ccc2nc(C)cc(SCC(=O)N/N=C/c3ccc(O)cc3O)c2c1,79.8
O=C(Nc1ccc(N2CCCCC2)cc1)c1ccccn1,113.8
COc1cccc(C2Nc3ccccc3C(=O)N2Cc2ccccc2)c1 (stereo unspecified),79.3
COc1ccc(C(=O)Nc2ccccc2C(=O)Nc2cccnc2)cc1,-80.3*
CCCCOc1ccc(CSC2=NCCN2)cc1[N+](=O)[O-],-82.0*
CCOC(=O)c1sc(NC(=S)NC(=O)CC(C)C)cc1C,-101.6*
C/C(=N\NC(=O)c1ccccc1)c1cccc(Br)c1,-109.7*
Cc1cc(C(=O)COC(=O)c2cc(Cl)ccc2N)c(C)n1Cc1ccco1,-157.0*
Cc1[nH]n(-c2ccccc2)c(=O)c1N=Nc1cccc([N+](=O)[O-])c1,-70.8*
S=C(Nc1ccc2cn[nH]c2c1)Nc1ccccc1Cl,-166.2*
N#C/C(=C\c1cccs1)Sc1nc2ccccc2s1,-68.3*
CC(C)(C)CC(=O)Nc1ccc(-c2cn3cccnc3n2)cc1,-80.0*
COc1ccc2cc(/C=C/C(=O)c3ccco3)c(Cl)nc2c1,-78.0*
COc1ccc(N2CCN(c3cnc4ccccc4n3)CC2)cc1,-101.0*
Cc1ccccc1-c1nc(-c2ccc(NC(=O)c3cccs3)cc2)no1,-187.0*
Cc1ccc(-c2cc(-c3ccccc3)nc(Cl)n2)cc1,-72.0*
Cc1ccc(NC(=S)NCCC2=CCCCC2)cc1,-136.8*
CCOc1ccc2nc(NC(=O)Cn3[nH]c(=O)c4ccccc4c3=O)sc2c1,-104.6*
CC1(C)Cc2nc3sc(C(=O)NCCCO)c(N)c3cc2CO1,-68.7*
CCc1nc2cc3sc(CC)nc3cc2s1,-133.1*
Fc1ccc(-c2cnn3c(-c4ccncc4)ccnc23)cc1,-69.4*
COc1cc(C=C(c2nc3ccccc3s2)c2nc3ccccc3s2)cc(OC)c1O,-98.0*
S=c1[nH]c(-c2ccccc2)cn1-c1ccccc1,-75.1*
Cc1cc(Br)ccc1OCC(=O)NC1CCCC1,-66.3*
CC(=O)N(/N=C1\Sc2ccccc2C1=O)c1cccc(C)c1,-127.2*
SMILES,aSyn UTR act
NNc1nc(-c2ccccc2)cs1,-91.7*
Oc1cccc(/C=N/N=C/c2cccc(O)c2O)c1O,-70.4*
Cc1cccc2c1-c1sc(C(=O)Nc3cccnc3)cc1CO2,-117.8*
Cc1ccc(NC(=O)c2ccc(OC(F)(F)F)cc2)cc1S(=O)(=O)N(C)C,-76.2*
O=C(OCc1nnc(-c2ccccc2)o1)C12CC3CC(CC(Br)(C3)C1)C2,-105.0*
Nc1cc(-c2ccc(Br)cc2)[nH]n1,-89.9*
O=C(N/N=C\c1cc(Br)cs1)C1COc2ccccc2O1 (stereo unspecified),-126.5*
O=C(Nc1ccccc1[N+](=O)[O-])c1ccc(S(=O)(=O)N2CCCC2)cc1,-131.0*
O=[N+]([O-])/C(C(Cl)=C(Cl)Cl)=C(/Sc1ccccc1)N1CCCCC1,-78.5*
Cc1nc(N)sc1-c1csc(Nc2ccccn2)n1,-168.4*
CCc1nc2oc3ccccc3c(=O)c2c(=O)n1-c1ccccc1,-314.6*
c1ccc(-c2ccc(OCCOCCn3cncn3)cc2)cc1,-174.9*
Clc1ccccc1-c1nnc(-c2cccs2)o1,-215.4*
Cc1ccc(CSc2ccc(-c3ccco3)nn2)cc1,-141.5*
CCOC(=O)c1sc(NC(=O)c2ccc(CC)s2)nc1C,-133.4*
CC(=O)c1cccc(NC(=O)CN2C(=O)COc3ccc(S(=O)(=O)N4CCOCC4)cc32)c1,73.0
Cc1cc(/C=N/NC(=O)c2cccc(F)c2)c(C)n1-c1ccccc1,-152.2*
CCOC(=O)c1sc2ccccc2c1NC(=O)c1coc2ccccc2c1=O,-73.9*
CC1CCC2(CC1)NC(=O)N(CC(=O)Nc1ccc3c(c1)OCCO3)C2=O (stereo unspecified),-99.5*
CN(C)/C=C/c1onc(-c2ccccc2Cl)c1C#N,-86.7*
CCN(CC)C(=O)c1ccc(COc2ccccc2Cl)cc1,-112.0*
CCOc1ccccc1/C=N/Nc1ccccc1[N+](=O)[O-],-303.8*
Cc1cc2nc(-c3ccc(SCC(=O)Nc4ccc(S(=O)(=O)NC5CC5)cc4)nc3)[nH]c2cc1C,-115.7*
CCCC(C)NC(=O)c1cccc(Oc2ccccc2)c1 (stereo unspecified),-64.5*
CCN(CC)S(=O)(=O)c1cccc(-c2nc3n(n2)Cc2ccccc2-3)c1,-86.2*
SMILES,aSyn UTR act
Cc1ccc(NC(=O)C2COc3ccccc3O2)cc1C (stereo unspecified),-170.8*
O=C(N/N=C/c1c(Cl)cccc1Cl)c1n[nH]c2c1CCCC2,-135.4*
CC1(C)CC(=O)C(C=Nc2ccc3c(c2)OCO3)=C(O)C1,-70.9*
CCOc1ccc(NC(=O)c2ccccn2)cc1,104.3
COCc1cc(C)nc(SCC(=O)c2ccc(O)c(O)c2)c1C#N,-79.8*
O=c1c2ccccc2nnn1CSc1nnc(-c2ccco2)o1,-131.1*
CSc1nc2ccc3nc(NC(=O)c4cccs4)sc3c2s1,-369.6*
Cc1c(C)c2ccc(OCC(=O)c3ccccc3)cc2oc1=O,-80.4*
O=C(CSc1ncnc2c1oc1ccccc12)c1cccs1,-125.2*

# High-throughput results (PubChem)
